Source: PubChem
The list is not random: actives were taken first. Their share in the collection is about 5.7%.
RORg inh: inhibitors of mouse ROR gamma transcriptional activity; P51450; Drosophila S2 Gal4-RORgamma UAS-luciferase reporter, 20 h; Potency, µM (highest dose often 53.6 µM), inactives show at the highest dose activity change, negative = inhibition, actives largely listed as inhibitors; hit rate 5.4% among 310,000; also: nearly all actives have a fitted effect of over 60% in size
Target sequence (P51450 whole entry, looked up, the tested form may be a part): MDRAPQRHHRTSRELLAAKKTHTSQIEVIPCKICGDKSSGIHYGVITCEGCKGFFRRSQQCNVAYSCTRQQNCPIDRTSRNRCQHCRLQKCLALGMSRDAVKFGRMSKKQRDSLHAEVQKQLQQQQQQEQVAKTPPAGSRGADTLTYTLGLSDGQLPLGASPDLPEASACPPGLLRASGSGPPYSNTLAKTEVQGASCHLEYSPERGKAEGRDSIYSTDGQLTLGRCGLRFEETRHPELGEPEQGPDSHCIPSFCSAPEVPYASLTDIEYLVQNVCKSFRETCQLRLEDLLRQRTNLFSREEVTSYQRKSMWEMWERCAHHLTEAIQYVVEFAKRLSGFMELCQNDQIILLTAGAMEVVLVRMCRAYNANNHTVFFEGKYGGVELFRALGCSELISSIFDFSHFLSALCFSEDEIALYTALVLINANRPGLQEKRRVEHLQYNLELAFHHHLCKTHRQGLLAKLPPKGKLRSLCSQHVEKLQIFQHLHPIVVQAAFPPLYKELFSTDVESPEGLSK
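ROR gamma transcriptional activity was tracked as Gal4-UAS luciferase output in stably transfected Drosophila Schneider cells, with compound added 1 hr before 700 uM copper sulfate induction and a 20 hr ambient-temperature incubation.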
VP16 counter: counter-screen for ROR gamma inhibitors: Gal4-VP16 reporter; hit rate 3.5% among 310,000; Potency, µM (titrated, usually from 53.6 µM), inactives show at the top dose activity, negative = inhibition, hits mostly inhibitors; AID 2546; Drosophila S2 Gal4-VP16 UAS-luciferase, luminescence, 20 h;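 also: Gal4-VP16 expression switched on by copper sulfate through the metallothionein promoter; nearly all actives have a fitted effect of over 50% in size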
NPSR antagonist: antagonists of human neuropeptide S receptor cAMP signaling. CHO-NPSR cells, cAMP TR-FRET, antagonist mode. Q6W5P4. hit rate 1% among 220,000. Potency, µM (titrated, usually from 38.3 µM), for the others: at the top dose activity change, negative = inhibition, actives largely listed as inhibitors. AID 1461; also: nearly all actives have a fitted effect of over 50% in size
B2AR arrestin: beta2AR (human) beta-arrestin recruitment activity. beta-arrestin recruitment to beta2AR, cell-based reporter. P07550. hit rate 0.02% among 330,000. AID 492947. Potency, µM (titrated, usually from 46.1 µM), for inactives: at the top dose activation, most hits filed as activators;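 also: 0% = DMSO controls and full agonism = EC100 isoproterenol or metaproterenol; nearly all actives have a fitted effect of over 65% in size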
An asterisk follows results filed as active; ? = inconclusive; · = no result shown; [ ] = remark or other dose. Calls follow the shape of the dose curve; as a rule, active = well fitted curve in the direction sought with a large enough effect; inconclusive = small, poorly fitted or top-dose-only effect, or another doubt; inactive = no such curve, though single readings can be large; an effect the other way counts as inactive or inconclusive. Unless noted, % is scaled to controls: 0 for no effect and ±100 for the full control effect; potency is read from the fitted curve at half-maximal effect.

SMILES | RORg inh | VP16 counter | NPSR antagonist | B2AR arrestin
O=C(Nc1ccccc1C(=O)N1CCN(c2ccccc2)CC1)c1ccco1 | 3.9% | 3.4% | -17.1%[46.1 µM] | 0.1%
COc1ccccc1-c1nc2ccccc2c(=O)n1O | -13.8% | 5.7% | · | -0.5%
COC(=O)NNC(=O)COc1ccccc1C | -3.0% | -0.7% | 5.4% | -3.8%
CCc1nnc(NC(=O)c2cc(Cl)ccn2)s1 | 4.47µM* | 7.08µM* | · | -0.5%
CC1=C(C(=O)Nc2ccccc2C(F)(F)F)C(c2sccc2C)NC(=S)N1 (centres undefined) | 20µM* | -1.8% | -8.4% | -1.1%
Cc1ccc(C)c(NC(=S)N/N=C2/CCCCc3ccccc32)c1 | 1.58µM* | 6.31µM* | -28.7% | -0.5%
CCCC(=O)N1CCN(c2ccc(NC(=O)c3ccc(OCC)c([N+](=O)[O-])c3)cc2)CC1 | 18.7% | 6.7% | -3.7%[46.1 µM] | 0.0%
CC/C=C\C/C=C\C/C=C\C/C=C\C=C\C(O)CCCC(=O)O (centres undefined) | -37.7% | 0.6% | · | ·
N#CCCN(C(=O)Nc1ccccc1)c1ccccc1 | -0.6% | -2.1% | 5.2%[46.1 µM] | 0.0%
CC1CC(C)CN(C(=O)COC(=O)c2ccc(Cl)nc2)C1 (centres undefined) | · | · | · | -2.1%
COc1cccc(Cn2c(=S)[nH]c3ccc(N4CCOCC4)cc3c2=O)c1 | 2.82µM* | 6.31µM* | 2.1%[46.1 µM] | -1.4%
CC(Nc1ccc(Cl)cc1)c1cc(Cl)ccc1O (centres undefined) | ? | 12.6µM* | ? | 0.0%
O=C(/C=C/Nc1ccc(F)cc1Br)c1ccccc1 | 2.51µM* | 7.08µM* | -2.6% | -0.2%
COc1ccc(-c2noc(CN(C(=O)c3ccc4c(c3)OCO4)C(C)C)n2)cc1 | 37.1% | 5.2% | · | 0.4%
CC(=O)CC1OC(=O)C(Br)=C1NCc1ccccc1 (centres undefined) | ? | 20µM* | 0.7%[46.1 µM] | ?
CCOC(=O)c1c(C)[nH]c(C(=O)COC(=O)c2ccc([N+](=O)[O-])o2)c1C | · | · | · | 0.3%
CC(C)OC(=O)C(C(=O)OC(C)C)=C1SC=CS1 | 6.9%[10 µM] | 16.6% | · | ·
COc1ccccc1-c1ccc2ncnc(NCCN3CCOCC3)c2c1 | 37.4% | -0.5% | · | ·
O=c1c(-c2ccc(Cl)cc2)nc2cnc(N3CCOCC3)nc2n1-c1ccccc1 | 9.6% | -5.6% | · | ·
CC(=O)NC(CC(=O)NC(C)c1ccc(Cl)cc1Cl)c1ccccc1 (centres undefined) | 28.5% | 1.5% | -19.5% | 0.4%
CC(/C=C/c1ccc2c(c1)OCO2)=N\NC(=O)c1ccccc1 | 5.62µM* | 15.8µM* | -16.8% | -0.1%
CCOc1cc(/C=C2\SC(=N)N(c3nonc3N)C2=O)ccc1OCCN1CCOCC1 | 3.16µM* | ? | 38.6% | 0.9%
CSCC[C@H](NC(=O)OC(C)(C)C)C(=O)N/N=C/c1cccc2cccnc12 | 7.08µM* | 15.8µM* | -4.7% | -0.6%
COC(=O)CSc1ncnc2c1cnn2Cc1ccccc1 | 10µM* | -27.6% | 14.3%[46.1 µM] | 0.0%
O=C(NCc1ccco1)c1cccn2c(=O)c3cc4ccccc4cc3nc12 | ? | 11.2µM* | ? | -1.0%
SMILES | RORg inh | VP16 counter | NPSR antagonist | B2AR arrestin
Cc1ccccc1C(=O)NC(=S)Nc1sc2c(c1C#N)CCC(C)C2 (centres undefined) | 7.94µM* | ? | -1.6%[46.1 µM] | -0.3%
CC(OC(=O)Cc1cccc(C(F)(F)F)c1)C(=O)Nc1ccc(Cl)cn1 (centres undefined) | 31.8% | -7.9% | · | -0.3%
COc1cccc(/C=N/NC(=O)NC2CCCCC2)c1O | 6.31µM* | 8.91µM* | -20.4%[7.67 µM] | 0.6%
COc1ccc(-c2csc3[nH]c(=S)n(-c4ccccc4)c(=O)c23)cc1OC | 2.51µM* | 3.16µM* | -17.7% | -1.8%
CCN(c1ccccc1C(=O)O)S(=O)(=O)c1ccc2[nH]c(=O)[nH]c2c1 | 4.5% | -4.3% | · | 0.3%
CCNC(=S)Nc1scc(-c2ccccc2)c1C(=O)OCC | 1.41µM* | 2.51µM* | -55.7% | -0.8%
CCCC(C)NC(=S)Nc1cc(C)cc(C)c1 (centres undefined) | 1.41µM* | 6.31µM* | -30.1% | -0.1%
CC[C@]1(C(=O)OC)[C@H]2C(=O)N(C)C(=O)[C@H]2[C@H]2CN=C(SCC3CC3)N21 | · | · | · | -0.2%
O=C(COC(=O)c1ccc([N+](=O)[O-])s1)Nc1ccccc1 | -6.1% | -4.8% | 8.6% | -0.5%
COc1ccc(C(=O)Oc2ccc(/C=N/O)cc2)cc1 | 11.2µM* | 11.2µM* | -9.6%[46.1 µM] | -0.2%
CCCC[C@@H]1CCCO[C@@](C(=O)NCC2CC2)(C(F)(F)F)C1 | -21.4% | -2.3% | · | ·
Cc1cnc(NC(=O)c2cc3ccccc3o2)s1 | 6.31µM* | 12.6µM* | -34.8% | -0.1%
Cc1sc2nc(CN(Cc3cccs3)C(=O)C3CC3)[nH]c(=O)c2c1C | 11.2µM* | -28.6% | -25.4%[46.1 µM] | 0.4%
Cc1cccc(NC(=S)NNC(=S)NCc2ccccc2)c1 | -24.5% | 0.7% | 4.2%[46.1 µM] | -0.1%
O=C(CS(=O)(=O)c1ccc(F)cc1)Nc1nccs1 | · | · | · | 0.1%
CCN(CC)CCn1c(=S)[nH]c2cc3c(cc2c1=O)OCO3 | -41.2% | -2.7% | 1.9%[46.1 µM] | -3.9%
O=C1Cc2cc(NS(=O)(=O)c3ccc([N+](=O)[O-])cc3)cc3c2N1CCC3 | · | · | · | 0.1%
CCN(CC)S(=O)(=O)c1ccc(N2CCN(CCOc3ccc(OC)cc3)CC2)nc1 | ? | ? | · | 0.2%
O=C(CN1C(=O)NC2NC(=O)NC21)N/N=C/c1ccccc1F (centres undefined) | 8.6% | 19.7% | 16.3% | 0.0%
O=C(NNS(=O)(=O)c1ccc(C(F)(F)F)cc1)c1cnn(-c2ccccc2)c1C(F)(F)F | 5.6% | -6.1% | 18.8% | 0.3%
O=C(NCc1ccccc1)c1ccc2c(c1)OCCO2 | ? | 4.0% | -1.9%[46.1 µM] | -0.3%
CC(NC(=S)NCc1ccccc1)C12CC3CC(CC(C3)C1)C2 (centres undefined) | 2.82µM* | ? | -26.2% | 2.6%
Nc1nc(SCC(=O)Nc2ncc(Cl)cc2Cl)n[nH]1 | · | · | · | -0.2%
CC(C)(C)c1ccc(-n2nc(C#N)c(Cl)cc2=O)cc1 | 7.08µM* | 7.08µM* | -54.8% | -0.3%
CCn1ccnc1CN(C)Cc1cn(-c2ccccc2)nc1-c1ccc(OC)cc1F | 3.55µM* | ? | 45.4% | -0.5%
SMILES | RORg inh | VP16 counter | NPSR antagonist | B2AR arrestin
Cc1cc(OCc2cc(C(=O)N3CCN(C)C(=O)[C@@H]3C)no2)cc(C)c1Cl | -34.1% | 14.1µM* | · | 0.2%
Cc1ccc(NC(=O)CN(C)CC(=O)Nc2sc3c(c2C(N)=O)CCC3)cc1 | 15.8µM* | ? | · | 0.0%
COc1ccc(/C=C/N(CCc2ccc(OC)c(OC)c2)C(=O)C(F)(F)F)cc1 | 9.0%[10 µM] | 0.3%[10 µM] | · | ·
CC(C)Oc1ccc(C(=O)NC(=S)N2CCOCC2)cc1 | 3.55µM* | 1.26µM* | 11.3% | -0.2%
COc1ccc(N=Nc2n(C)c3ccccc3[n+]2C)cc1 | 1.12µM* | 2µM* | -47.4% | -0.8%
CC(C)Cc1cc(C(=O)Nc2ccccc2)c2ccccc2n1 | 2.5% | -6.8% | · | -0.6%
Cc1cc(C)cc(OCC(=O)Nc2nc(-c3ccccn3)cs2)c1 | · | · | · | -0.6%
CSCCC1NC(=S)N(Cc2ccccc2)C1=O (centres undefined) | -44.9% | -22.5% | · | -0.5%
OC1C2COC(O2)[C@H](O)C1O (some centres undefined) | 3.1% | -1.8% | · | ·
Cc1c(NC(=S)/C=C2\N(C)c3ccccc3C2(C)C)c(=O)n(-c2ccccc2)n1C | 13.2% | ? | -19.3%[46.1 µM] | 0.2%
